# Measurements taken from PubChem BioAssay AID864 (The Scripps Research Institute Molecular Screening Center, 2007).
# This is one part of the list. Activity calls are given as the source filed them. Cut-off read from the data, not from the text of the source: active = activation above about 8.4%; inactive = the rest.
# Target: Galanin receptor type 2 (Homo sapiens) (UniProt O43603)
# Experiment: activators of human galanin receptor 2 – cell-based, confirmation (AID 864);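 note: 0% = buffer-only vehicle wells and 100% = full reference agonist response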
# Conditions: GALR2-expressing cells, agonist activation; at 5.6 µM; stronger effect = higher value
# Sequence of Galanin receptor type 2 (Homo sapiens) (O43603 whole entry, looked up): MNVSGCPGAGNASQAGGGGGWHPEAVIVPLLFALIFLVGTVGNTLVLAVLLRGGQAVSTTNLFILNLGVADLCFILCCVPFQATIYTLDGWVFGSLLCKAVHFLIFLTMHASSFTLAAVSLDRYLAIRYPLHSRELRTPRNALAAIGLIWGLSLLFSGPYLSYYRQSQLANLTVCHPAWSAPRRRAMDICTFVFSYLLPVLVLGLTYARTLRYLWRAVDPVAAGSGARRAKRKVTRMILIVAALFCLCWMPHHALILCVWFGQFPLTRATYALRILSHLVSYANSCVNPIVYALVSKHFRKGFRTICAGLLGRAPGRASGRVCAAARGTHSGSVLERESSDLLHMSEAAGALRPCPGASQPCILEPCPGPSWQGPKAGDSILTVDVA
row,Structure (SMILES),activation
1,COc1ccc(C(=O)CN2C(=O)NC(C)(c3ccc(C)cc3)C2=O)cc1OC (stereo unspecified),-0.91% (inactive)
2,COc1ccccc1N1N=C(c2cccs2)CC1c1ccccc1 (stereo unspecified),6.34% (inactive)
3,CCOc1ccc(C(O)Cn2c(=N)n(CCN3CCCCC3)c3ccccc32)cc1 (stereo unspecified),-0.63% (inactive)
4,CC(=O)Oc1ccc(C(C)=O)c2c1OCCO2,-0.99% (inactive)
5,Cn1c(=O)oc2cc(S(=O)(=O)N3CCC(C(=O)Nc4ccc(OC(F)(F)F)cc4)CC3)ccc21,1.24% (inactive)
6,COc1cc(SC#N)ccc1N=Cc1c(C)[nH]n(-c2ccc(C)cc2)c1=O,7.97% (inactive)
7,CC/C(C)=N/Nc1nc2sc3c(c2c(=O)[nH]1)CC(C)(C)OC3,-0.45% (inactive)
8,C=CCn1c(Oc2ccc(C(=O)OC)cc2)nc2c1c(=O)n(C)c(=O)n2C,0.25% (inactive)
9,CCCOc1ccc(C(=O)C(CCC(CNCC)C(=O)c2ccc(OCCC)cc2)CNCC)cc1 (stereo unspecified),16% (active)
10,Cc1ccc(Cc2c(C)nc3nc(SCC(=O)NCCN4CCOCC4)nn3c2C)cc1,-0.11% (inactive)
11,COCCN(CCOC)S(=O)(=O)c1ccc(C(=O)Nc2nc3c(s2)CCc2ccccc2-3)cc1,5.93% (inactive)
12,CCOc1ccc2nc(Nc3nc4ccc(NC(C)=O)cc4s3)sc2c1,27.5% (active)
13,COc1ccc(Nc2oc(-c3ccccc3Cl)nc2C#N)cc1,2% (inactive)
14,O=c1oc2cc(O)ccc2cc1-c1ccc(F)cc1,2.23% (inactive)
15,O=[N+]([O-])c1ccccc1SNc1ccccn1,-0.89% (inactive)
16,C=CCN(CC=C)S(=O)(=O)c1ccc(C(=O)Nc2nc3c(s2)CCc2ccccc2-3)cc1,2.82% (inactive)
17,COC(=O)c1ccc(NC(=O)C(C)N2C(=O)c3ccccc3C2=O)cc1 (stereo unspecified),-0.71% (inactive)
18,Fc1ccc(N2N=C(c3cccs3)CC2c2ccco2)c(F)c1 (stereo unspecified),1.22% (inactive)
19,Cc1ccc(CCC(=O)Nc2ncc(Cc3cc(Cl)ccc3Cl)s2)o1,7.28% (inactive)
20,CC1(C)CC(=O)C=C(NCCN2CCNCC2)C1,-1.05% (inactive)
21,OC(COc1cccc2ccccc12)CN1CCN(c2ccccn2)CC1 (stereo unspecified),-0.28% (inactive)
22,O=C1COc2ccc(NC(=O)N3CCN(c4ccc(F)cc4)CC3)cc2N1,-0.98% (inactive)
23,O=C(NC(=S)Nc1ccc(NC(=O)c2cccs2)cc1)c1ccc([N+](=O)[O-])cc1,-0.89% (inactive)
24,CCN(C(=O)CSc1ncn[nH]1)c1cccc2ccccc12,-1.13% (inactive)
25,CC(=O)N(Cc1cccs1)C1CCOC(C)(C)C1 (stereo unspecified),-1% (inactive)
26,Cc1csc(NC(=O)c2ccc(-c3ccc(Cl)cc3Cl)o2)n1,-0.78% (inactive)
